target: T1, USP22 (UniProt Q9UPT9); experiment: log2 ratio of Biotin-Ahx-Ub-VS probe labelling (fragment/DMSO); higher = less target engagement (more negative = stronger competition), active = hit call of the paper (q ≤ 0.05, log2 ratio ≤ -1); settings: compound concentration: 200 uM; treatment time: 3 h
T1 sequence (whole entry): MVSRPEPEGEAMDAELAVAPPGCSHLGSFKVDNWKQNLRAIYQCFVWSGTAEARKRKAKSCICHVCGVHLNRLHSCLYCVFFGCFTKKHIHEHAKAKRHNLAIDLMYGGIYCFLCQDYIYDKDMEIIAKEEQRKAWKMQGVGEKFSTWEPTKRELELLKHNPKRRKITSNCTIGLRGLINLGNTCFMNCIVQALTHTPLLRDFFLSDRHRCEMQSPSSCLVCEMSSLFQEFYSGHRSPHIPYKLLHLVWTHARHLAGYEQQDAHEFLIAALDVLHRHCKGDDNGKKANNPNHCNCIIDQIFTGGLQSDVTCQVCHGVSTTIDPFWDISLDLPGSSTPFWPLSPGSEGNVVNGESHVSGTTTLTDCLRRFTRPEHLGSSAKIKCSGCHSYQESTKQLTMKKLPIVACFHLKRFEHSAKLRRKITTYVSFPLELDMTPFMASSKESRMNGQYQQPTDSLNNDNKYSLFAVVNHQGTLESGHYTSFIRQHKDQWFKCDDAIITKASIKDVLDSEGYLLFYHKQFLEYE
Experimental: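 Competitive ABPP in HEK293T cell lysate. Lysates were treated with each chloroacetamide fragment at 200 µM for 3 h, then with Biotin-Ahx-Ub-VS (0.5 µM, 1 h), NeutrAvidin-enriched and analysed by diaPASEF LC-MS/MS. Protein LFQ was median-normalised; average log2 ratio is fragment/DMSO from an unpaired t-test (n=3 treated, n=44 DMSO). Hits: q ≤ 0.05, log2 ratio ≤ -1, unique peptides ≥ 2.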

log2 ratio of Biotin-Ahx-Ub-VS probe labelling, inactive:
O=C(CCl)N1CCN(c2nc3ccccc3o2)CC1 0.146
O=C(CCl)N1CCCC1c1ccsc1 (stereo not given) -0.304
COc1cccc(CN(C)C(=O)CCl)c1 -0.426
O=C(CCl)Nc1cc2c(cc1Cl)OCCO2 -0.112
O=C(CCl)NCC(=O)N1CCCC1 -0.00438
Cc1cccc(NC(=O)CCl)c1C -0.267
Cc1cc(Cl)ccc1NC(=O)CCl -0.467
CC1CN(c2ccc(NC(=O)CCl)cc2)CC(C)O1 (stereo not given) -0.32
Cc1ccn2cc(CNC(=O)CCl)nc2c1.Cl -0.112
Cc1ccc(N2CCC(NC(=O)CCl)C2=O)cc1 (stereo not given) -0.233
COc1ccccc1C(C)NC(=O)CCl (stereo not given) -0.46
O=C(CCl)NC(Cn1ccccc1=O)c1ccccc1 (stereo not given) 0.298
Cl.O=C(CCl)N1CCc2ncncc2C1 -0.0201
N#Cc1ccc(Cl)cc1NC(=O)CCl 0.184
Cc1cc(C(=O)NC2CCN(C(=O)CCl)CC2)no1 -0.208
O=C(CCl)N1CCC(c2nc3ccccc3o2)CC1 -0.0192
CC(O)CC1CCN(C(=O)CCl)CC1 (stereo not given) 0.037
Cl.Cn1cnc2cc(CNC(=O)CCl)ccc21 0.00285
CN(C)S(=O)(=O)c1ccccc1CNC(=O)CCl -0.12
CCC1c2ccsc2CCN1C(=O)CCl (stereo not given) 0.0245
C[C@H]1CN(C(=O)CCl)CCN1C(=O)c1cnn(C)c1.Cl -0.177
O=C(CCl)N1CCC(OCc2ccccc2F)CC1 -0.181
Cc1cccc(N(CCC#N)C(=O)CCl)c1C -0.11
O=C(CCl)NC1CCCCNC1=O (stereo not given) -0.0454
O=C(CCl)Nc1cc2c(cc1Cl)OCCCO2 0.133
CC(NC(=O)CCl)c1cccc2ccccc12 (stereo not given) -0.925
CCN(Cc1ccc(C#N)cc1F)C(=O)CCl -0.094
Cl.O=C(CCl)NCc1cc2c(nc1O)CCCC2 -0.0357
CN(CCC(O)c1ccc(Br)cc1)C(=O)CCl (stereo not given) -0.43
CN(CCc1ncc(Br)cn1)C(=O)CCl.Cl -0.0976
CN(C)C(=O)c1ccc(CNC(=O)CCl)cc1 0.0551
CC1CCc2onc(CNC(=O)CCl)c2C1 (stereo not given) 0.192
O=C(CCl)NCCc1ccc(F)cc1 0.0853
NC(=O)C1CCCN(C(=O)CCl)C1 (stereo not given) 0.245
Cl.Cn1ncc2c1CCCC2NC(=O)CCl (stereo not given) 0.202
Cc1cccc(NC(=O)[C@@H]2CCCN2C(=O)CCl)n1 -0.038
Cc1ccc(C(=O)NCCNC(=O)CCl)cc1 -0.00216
CC(NC(=O)CCl)c1cccc(Cl)c1 (stereo not given) -0.146
O=C(CCl)NCC1(c2ccccc2)CC1 0.0204
Cc1cccc2nc(CCNC(=O)CCl)cn12.Cl 0.075

Source: the supplement of paper PMC11732987, “Enantioselective OTUD7B fragment discovery through chemoproteomics screening and high-throughput optimisation” (Communications Chemistry, 2025)
